For 102 compounds, IC50 results are on record in PubChem BioAssay AID624351 (Southern Research Specialized Biocontainment Screening …, 2012).

As a reminder, the IC50 is the concentration that gives 50% inhibition.

Out of some 2,400 compounds screened, about 1,400 (58%) were called active.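 How the source made its calls: active means inhibition of 30% or more at any tested dose; inconclusive means primary hits over the limit that were never retested; inactive means the rest.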 The set was probably picked from earlier hits. This is one part of the list.

The nature of the assay: ADP Hunter readout inhibition without MgcRacGAP – biochemical, coupled enzyme counter-screen, artefact control for MgcRacGAP inhibitor project, dose response (AID 624351).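 Further: signal is the ADP detection kit reading of free GDP without any GAP enzyme.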 The conditions noted are these: fluorescence, no MgcRacGAP; series mostly up to 80 µM. On the technique in general: Counterscreens check selectivity or assay interference.
Take `c1csc(CNc2ccc3c(c2)OCCO3)c1`: the concentration for half-maximal inhibition (IC50) was 69.2 µM (active).
For `Nc1n[nH]c(N)c1N=Nc1ccc2c(c1)OCO2` the value was 38 µM (active).
For `COc1cc(/C=N/NC(=S)Nc2cccc(S(=O)(=O)N(C)C)c2)ccc1O` the value was 27.7 µM (active).
In the case of `CC1=C(C)CS(=O)N(S(=O)(=O)c2ccc(Cl)cc2)C1` (configuration not stated), the IC50 entry is “inactive”.
The value for `CCOC(=O)c1[nH]c2ccccc2c1NC(=S)Nc1ccccc1` was 45.1 µM (active); that for `Cc1ccc(Cl)c(OCCCN(C)Cc2ccccc2)c1` was “inactive”.
The value for `COc1cc(/C=N/Nc2nc(C)cc(=O)[nH]2)ccc1O` was 24.9 µM (active); that for `COc1cccc(OCC(O)CN2CCN(C)CC2)c1` (configuration not stated) was “inactive”; that for `O=C(Nc1ccc(O)cc1)C1CC=CCC1` (configuration not stated) was 64.6 µM (active).
On to `Cc1cc(C)c(C)c(OCCNCc2ccccc2)c1`, for which the IC50 result was “inactive”.
The value for `COc1cc(/C=N/NC(=O)c2[nH]nc3c2CCc2ccccc2-3)ccc1O` was 56.5 µM (active); that for `CN(c1ccccc1)c1ccc(/C=N/N2CCOCC2)cc1` was 36.8 µM (active); that for `Cc1ccc2c(c1)cc(C(=O)NCc1ccccc1)n2C` was “inactive”.
As to `Cc1[nH]nc(-c2ccc(O)cc2O)c1Oc1ccccc1`, the IC50 was 34.3 µM (active).
The value for `COc1ccc(CN(C)CCc2ccccn2)c(OC)c1OC` was “inactive”.
The value for `CCOc1ccc(CNC2CCCc3ccccc32)cc1` (configuration not stated) was “inactive”.
In the case of `COc1cccc(OC)c1OCCCCN1CCCC1`, the IC50 result was “inactive”.
The value for `O=[N+]([O-])c1ccccc1OCCNCc1ccccc1` was “inactive”; that for `CCOc1ccc(Nc2n[nH]c(=S)s2)cc1` was 42.5 µM (active).
For `COc1cc(OC)c(CN2CCCN(C)CC2)cc1Br` the value was “inactive”.
For `C=CCOc1ccccc1CN1CCCN(C)CC1` the value was “inactive”.
With `COc1cc2nc(N3CCNCC3)nc(N)c2cc1OC`, the IC50 entry is “inactive”.
Regarding `Cc1ccc(N2C(S)=C(C#N)C(=O)NC2c2cccs2)cc1` (configuration not stated), the IC50 result is “inactive”.
As for `C[C@H]1CCC/C=C/[C@@H]2C[C@H](O)C[C@H]2[C@H](O)[C@H](S(=O)c2ccc(O)cc2)CC(=O)O1` (some centres not stated), the IC50 result was “inactive”.
The value for `CCOc1cc(/C=N/NC(=O)C(=O)N2CCCC2)ccc1O` was 60.6 µM (active).
For `COc1ccc(NC(=O)/C(Cl)=C(/Cl)S(=O)Cc2ccccc2)cn1` (configuration not stated) the value was “inactive”; for `C[n+]1c(-c2ccccc2)cc2c(=Cc3ccccc3)c3ccccc3n21`, “inactive”.
Turning to `CN1CCN(CCCNCc2cn(CCC#N)c3ccccc23)CC1`, the IC50 result was “inactive”.
For `Oc1ccc(NC(=S)Nc2ccccc2)cc1` the value was 55.5 µM (active); for `COc1cc(/C=N/n2c(-c3cc(C)[nH]n3)n[nH]c2=S)cc(OC)c1OC`, 61 µM (active).
For `CC(C)N(c1ccccc1)c1ccc(NC(=S)NCCN(C)C)cc1` the value was “inactive”; for `Cc1c(NC(=O)CN2CC(C)OC(C)C2)c(=O)n(-c2ccccc2)n1C` (configuration not stated), “inactive”.
For `CN(C)CCNc1ccc(CO)c2sc3ccc(O)cc3c(=O)c12` the value was 35 µM (active).
In the case of `COc1cc(/C=N\NC(=O)CC(=O)NCCc2ccccc2)ccc1O`, the half-maximal inhibitory concentration (IC50) is 29.2 µM (active).
The value for `CCN(CC)C(=O)C1CCCN(Cc2ccc3c(c2)OCO3)C1` (configuration not stated) was “inactive”.
For `Oc1ccc(/C=N/NC2=NCCCCC2)c(O)c1` the value was 67.6 µM (active); for `CCN1CCN(CCOc2cccc(Oc3ccccc3)c2)CC1`, “inactive”; for `O=C(c1cccc(F)c1)N1CCN(Cc2cccc(Br)c2)CC1`, “inactive”.
The value for `COc1ccc(-c2cn[nH]c2-c2ccc(O)cc2O)cc1OC` was 57.6 µM (active).
With `CCOC(=O)c1ccc(S(=O)(=O)Nc2nc3cc(S(=O)(=O)NC4=NCCCCC4)ccc3s2)cc1`, the IC50 entry is “inactive”.
`COc1cccc2c3cccc(OC)c3c3[nH]cnc3c12`: the IC50 entry is “inactive”.
In the case of `COc1cccc(OC)c1C(=O)N1CCN(Cc2cccnc2)CC1`, the IC50 result is “inactive”.
The value for `COc1ccc(C(=O)N2CCN(C3CCN(Cc4ccccc4)CC3)CC2)cc1OC` was “inactive”.
The value for `Cc1csc(=O)n1CC(=O)OC(C)C(=O)Nc1ccc(N(C)C)cc1` (configuration not stated) was 56.8 µM (active); that for `COc1ccc(OC(=O)COc2ccc(C)cc2)cc1` was “inactive”; that for `O=C(O)c1ccc(S(=O)(=O)c2ccc3c(c2)C(=O)N(NC(=O)c2cccnc2)C3=O)cc1` was “inactive”.
`O=C(Nc1ccccn1)c1ccc2ccccc2c1O`: the half-maximal inhibitory concentration (IC50) was 78.1 µM (active).
The value for `CN(C)c1ccc(Nc2ccc([N+](=O)[O-])cn2)cc1` was 70.9 µM (active); that for `CCOC(=O)c1[nH]c2cc(OC)c(OC)cc2c1N` was 31.3 µM (active).
The value for `O=C1/C(=C\c2ccc([N+](=O)[O-])cc2)CS(=O)(=O)C/C1=C/c1ccc([N+](=O)[O-])cc1` was “inactive”; that for `O=C(Oc1ccc2c(c1)OCO2)c1ccncc1` was “inactive”; that for `NNc1cc([N+](=O)[O-])cc2c1C(=O)N(Cc1ccccc1)S2=O` (configuration not stated) was “inactive”.
For `CC1=NN(c2ccc(Cl)c(C(=O)O)c2)C(=O)/C1=C/c1ccc(-c2ccccc2[N+](=O)[O-])o1` the value was “inactive”.
Regarding `O=C(CSc1ccc2ccccc2n1)N/N=C/c1ccc(O)cc1`, the IC50 is 73.6 µM (active).
On to `NS(=O)(=O)c1ccc(Nc2nc(-c3ccc(O)cc3)cs2)cc1`, for which the half-maximal inhibitory concentration (IC50) is 20.9 µM (active).
The value for `CCOc1cc(/C=N/NC(=O)C(C)Sc2ccccn2)ccc1O` (configuration not stated) was 44.5 µM (active); that for `O=C(O)C1CCN(Cc2cnn(-c3ccccc3)c2-n2cccc2)CC1` was “inactive”; that for `Cc1c(NC(=O)CNCc2ccc3c(c2)OCO3)c(=O)n(-c2ccccc2)n1C` was “inactive”.
For `C=CCc1cc(C)ccc1OCCCn1ccnc1` the value was “inactive”; for `N#Cc1ccccc1S(=O)(=O)N1CCN(C(=O)Cc2coc3cc(O)ccc23)CC1`, 33.6 µM (active); for `CSc1ccc(/C=N/Nc2cccc(C(=O)O)c2)cc1`, “inactive”.
The value for `CCOC(=O)C1=C(O)/C(=C\c2ccc(O)c(OCC)c2)N=C1C` was 52.3 µM (active).
With `COc1cc(CN2CCC(C(=O)N3CCCC(C)C3)CC2)cc(Br)c1O` (configuration not stated), the IC50 result is “inactive”.
The value for `COc1ccc(N2CCN(C(=O)CCCn3c(=O)c4cccn4c4cccnc43)CC2)cc1` was “inactive”; that for `O=C(COC(=O)c1ccccc1)Nc1ncc([N+](=O)[O-])s1` was “inactive”.
The value for `Nc1ccc(O)c([N+](=O)[O-])c1` was 43.9 µM (active).
The value for `COc1ccc(/C=N/Nc2ncnc3sc4c(c23)CCCC4)cc1O` was 69.1 µM (active); that for `COc1cc(C(C)=NNC(=O)c2ccncc2)ccc1O` was 36.8 µM (active).
For the compound `COc1cc(/C=N/NC(=O)c2nc(-c3ccccc3)n(-c3ccccc3)n2)ccc1O`, the IC50 was 41.9 µM (active).
The value for `Cc1ccc(CCC(=O)Nc2ccc(N(C)C)cc2)o1` was 57.5 µM (active); that for `S=c1[nH]nc2sc3ccccc3n12` was 32.3 µM (active).
For `COc1ccc(N)cc1NC(=O)CN1CCOCC1` the value was “inactive”; for `COc1ccc(CN2CCN(Cc3ccccc3F)CC2)c(OC)c1`, “inactive”; for `COc1ccc(NC2CCCN(C(=O)c3cccc(N4CCNC4=O)c3)C2)cc1` (configuration not stated), 81.2 µM (active).
`COc1ccccc1N1CCN(CCCOc2ccc(F)cc2)CC1`: the IC50 result is “inactive”.
For `COc1cc2c(cc1N)-c1ccc(N)cc1C2` the value was 36.1 µM (active).
For `COc1ccc(CN2CCN(Cc3cccc(F)c3)CC2)cc1OC` the value was “inactive”; for `c1ccc(CC2CCN(Cc3ccccn3)CC2)cc1`, “inactive”; for `N#C/C(=C/c1ccc(O)c(O)c1)C(=O)NCc1ccc(Cl)cc1`, 36.5 µM (active).
The value for `COc1ccc(C(=O)/C=C/c2ccc(O)cc2)c2c1CC(O)C(C)(C)O2` (configuration not stated) was 52.3 µM (active).
As for `CC1Cc2ccccc2N1C(=O)CNCCCN(C)C` (configuration not stated), the IC50 result is “inactive”.
Turning to `COc1cc(/C=C(\C#N)C(=O)Nc2ccc3c(c2)OCCO3)ccc1O`, the IC50 is 32.5 µM (active).
With `CCN(CC)c1ccc(/C=N/N2CCOCC2)c(O)c1`, the half-maximal inhibitory concentration (IC50) is 63.7 µM (active).
With `O=[N+]([O-])c1ccc(N/N=C/c2ccc[nH]2)cc1`, the 50% inhibitory concentration (IC50) is 41.1 µM (active).
For `CC1N(C)c2cccc3cccc(c23)N1C` the value was 21 µM (active).
The value for `S=c1[nH]nc(-c2ccncc2)n1/N=C/c1ccccc1` was 39.6 µM (active); that for `COc1ccc(NC2CCCN(C(=O)COc3ccc(C(C)=O)cc3)C2)cc1` (configuration not stated) was 74.9 µM (active).
On to `C=C1CC(C(=O)N/N=C/c2ccc(O)cc2)C1`, for which the IC50 is 45.9 µM (active).
The value for `N#Cc1ccccc1OCCCN1CCC(Cc2ccccc2)CC1` was “inactive”.
The value for `COCc1cc(C)nc(OCC(=O)N/N=C/c2ccc(O)cc2)c1C#N` was 79.7 µM (active); that for `Cc1cc(C)c2c(=N)c3ccccc3n(CCCCCCCCn3c4ccccc4c(=N)c4c(C)cc(C)nc43)c2n1` was “inactive”.
In the case of `COc1ccc(NC2CCCN(C(=O)c3ccccc3C(F)(F)F)C2)cc1` (configuration not stated), the IC50 was 76.2 µM (active).
For `Cc1[nH]ccc2c1[nH]c1cc(=O)ccc12` the value was 61.9 µM (active).
As to `COc1ccc2nc(C)cc(N/N=C/c3cccc(OC)c3O)c2c1`, the IC50 result was “inactive”.
For `C=CCn1c(SCC(=O)c2ccc(O)c(O)c2)nnc1-c1cccc(OC)c1` the value was 68 µM (active); for `COc1cc(C=C2CN(C)C(=O)C2=O)ccc1O`, 25 µM (active); for `COc1cccc(CNCc2ccccc2Br)c1OC`, “inactive”.
For `CCOC(=O)c1c(-c2ccccc2)csc1NC(=O)C(C)NCCCN1CCOCC1` (configuration not stated) the value was “inactive”.
For `CN(C)C(=S)N=c1ssc(=S)n1Cc1ccco1` the value was “inactive”; for `Nc1ccc2nc(-c3ccccc3)[nH]c2c1`, 31.9 µM (active); for `CCOC(=O)N/N=C/c1ccc(N(CC)CC)cc1O`, 81.2 µM (active).
With `Cc1ccccc1C1=C/C(=C(\SS/C(C(=O)c2ccc(OCC(=O)O)c(Cl)c2Cl)=C2\C=C(c3ccccc3C)SS2)C(=O)c2ccc(OCC(=O)O)c(Cl)c2Cl)SS1`, the IC50 result is “inactive”.
